Compound activity from PubChem.
An excerpt weighted towards active compounds, which were near 2.6% of everything screened.
A-T KAP1 phos = potential ataxia-telangiectasia treatments restoring KAP-1 phosphorylation. F2112 A-T fibroblasts, KAP-1 phosphorylation AlphaLISA; neocarzinostatin DNA damage 30 min before lysis. Potency, µM (top dose mostly 57.5 µM), for the others: at the highest dose activation, usual class: activators. 320,000 tested, 0.19% active. AID 485349; note: potency is the fitted concentration of half-maximal effect; % of control where 0% means no effect; nearly all actives have a fitted effect of over 45% in size
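hTERT-immortalized A-T patient fibroblasts (F2112), 500 cells/well in OPTI-MEM, 1% FBS, got compounds for 60 min, then NCS for 30 min at 37C. Lysates were then assayed for phospho-KAP-1 by AlphaLISA (anti-pKAP1 donor, anti-KAP1 acceptor beads), 6 hr at 25C.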
CCT chaperon mod = changes cytosolic chaperonin activity; purified chaperonin ATPase assay, HTRF ADP detection, 30 min; activity change, % (no concentration beside the values), hits read low; 360,000 tested, 0.3% active; AID 651819; in the data active = activity change below about -30%; note: % is set by controls: 0 for no effect and ±100 for the full control effect
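First, chaperonin was dispensed at 40 nM or 20 nM final depending on batch activity. Next, compounds were pinned at 76 uM and ATP added at 10 uM. After 30 min at 37 °C, ADP detection reagents ran 30 min at ambient temperature.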
Nrf2 ARE act = activators of Nrf2 (ARE) signaling; AREc32 ARE-luciferase reporter (MCF7-derived line), luminescence, 24 h; Potency, µM (doses to about 46.1 µM), inactives show at the top dose activation, hits mostly activators; 410,000 tested, 0.31% active; AID 624171; note: potency is the fitted concentration of half-maximal effect; % of control where 0% means no effect; nearly all actives have a fitted effect of over 65% in size
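Each well held 1000 AREc32 cells, which were incubated with compound for 24 hr at 37 deg C after overnight attachment, and ARE reporter activity was quantified by firefly luciferase luminescence.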
A549 viability = counter-screen for Nrf2 inhibitors: cytotoxicity in A549 cells; AID 504648; 390,000 tested, 0.16% active; Potency, µM (series often up to 46 µM), without a hit: at the highest dose activity change, negative = cytotoxicity, usual class: inhibitors; A549 ARE-Fluc cells, CellTiter-Fluor viability, 18-24 h; note: potency is the fitted concentration of half-maximal effect; % is set by controls: 0 for no effect and ±100 for the full control effect
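Cytotoxicity counterscreen: CellTiter-Fluor fluorescence was measured in A549 ARE_Fluc cells after 18-24 h of compound exposure in a concentration series. The subsequent BugLite luminescent read reports ARE-luciferase activity.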
TCR act = activators of T cell receptors; primary human leukocytes, anti-CD3, IL-2 HTRF, 48 h; Potency, µM (titrated, usually from 9.22 µM), inactives show at the highest dose activation of IL-2 secretion, most hits filed as activators; 330,000 tested, under 10 active; AID 504894; note: % of control where 0% means no effect
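Human primary leukocytes + a-CD3 beads + cpd, 48 hr; IL-2 in supernatant by HTRF (ex 320nm / em 665nm). No co-stimulatory signal supplied.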
Nrf2 inh = blocks Nrf2 signaling. A549 ARE-Fluc reporter, luciferase luminescence, 18-24 h. 360,000 tested, 2.1% active. AID 504444. Potency, µM (doses to about 46 µM), without a hit: at the highest dose activity change, negative = inhibition, actives largely listed as inhibitors; note: potency is the fitted concentration of half-maximal effect; % is set by controls: 0 for no effect and ±100 for the full control effect; nearly all actives have a fitted effect of over 60% in size
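Nrf2 function is reported as luminescence of an ARE-controlled luciferase in A549 cells. Compounds were tested at several concentrations, and a CellTiter-Fluor read on the same wells flagged cytotoxicity.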
Active calls of the source: *; ? = inconclusive; / = no result given; [ ] = remark or other dose. Unless noted, calls come from the whole dose curve; as a rule, active = well fitted curve in the direction sought with a large enough effect; inconclusive = small, poorly fitted or top-dose-only effect, or another doubt; inactive = no such curve, though single readings can be large; an effect the other way counts as inactive or inconclusive.

SMILES | A-T KAP1 phos | CCT chaperon mod | Nrf2 ARE act | A549 viability | TCR act | Nrf2 inh
O=C(Nc1nnc(-c2ccc(F)cc2)o1)c1ccc(S(=O)(=O)N2CCOCC2)cc1 | 5% | 0 | 2% | -19% | -7% | 9.2µM*
CN(C(=O)c1cccc(NC(=O)Cc2ccc(NC(=O)C3CCCN(C(=O)CCc4ccccc4)C3)cc2)c1)C1CC1 (stereo not given) | / | 1 | 6% | -3% | -1% | ?
COc1cccc(CNC(=O)C2CCN(c3nc4ccc(Cl)cc4[nH]3)CC2)c1 | / | / | 6% | 10% | / | /
COC(=O)c1c(NC(=O)CN2C(=O)NC3(CCCCC3C)C2=O)sc2c1CCC2 (stereo not given) | 2% | 0 | 0% | -14% | -32% | 16µM*
CCOC(=O)c1sc(NC(=O)c2ccncc2)c(C#N)c1C | -11% | -1 | 2% | ? | 4% | 23µM*
COc1ccc(Nc2nc3nonc3nc2N2CCCCC2)cc1 | -8% | 0 | 4% | -10% | 0% | 26µM*
O=C(Cc1cccc(NC(=O)C2CCN(C(=O)C3CC3)CC2)c1)Nc1cccc(C(=O)N2CCCCC2)c1 | / | -1 | -1% | -1% | 3% | 14%
COCCCNC(=O)CCCN1C(=O)CCn2nc(-c3cccn3C)cc21 | / | / | -1% | 3% | / | /
Cc1nn2c(SCC(=O)c3cccs3)cc(C(C)(C)C)nc2c1-c1ccccc1 | 1% | 1 | 0% | ? | -2%[46.1 µM] | 21µM*
COc1ccc(Cn2c(-c3ccc(OC)c(O)c3)nc3ccccc32)cc1O | -2% | 1 | -1%[9.22 µM] | 3% | 7% | 5%
CCCn1c(=O)sc2cc(NC(=O)c3ccc(OC)c(Br)c3)ccc21 | / | / | 3% | -13% | / | 16µM*
CCN(CC)S(=O)(=O)c1ccc2oc(SCc3ccc(F)cc3)nc2c1 | / | -1 | 2% | -17% | 1% | 18µM*
CCCN1C(=O)c2ccccc2NC1c1ccc(OC)c(COc2cccc(C)c2C)c1 (stereo not given) | / | / | / | -8% | / | 26µM*
CCOc1ccc(NC(=O)c2nn(C)c3c2CS(=O)(=O)c2ccccc2-3)cc1 | / | / | -1% | -1% | / | -5%
COc1ccccc1CN(C)CC(=O)Nc1ccccc1-c1ccccc1 | 25% | -6 | 3% | ? | 0% | 23µM*
Cc1cc(C(=O)Cn2nnc(-c3ccc(Cl)cc3)n2)c(C)n1CC1CCCO1 (stereo not given) | 5% | 1 | 0% | -9% | / | 13µM*
CNS(=O)(=O)c1cccc(C(=O)OCCCOC(=O)c2cccc(S(=O)(=O)NC)c2)c1 | 5% | -1 | 0% | -17% | -7% | ?
Cc1cc2c(s1)c1cnn(Cc3cccc([N+](=O)[O-])c3)c(=O)c1n2C | / | / | / | 11% | / | -17%
COc1ccc(-n2nnnc2C2CCN(S(=O)(=O)c3ccc(NC(C)=O)cc3)CC2)cc1 | / | / | -1% | -20% | / | 9.2µM*
CC(=O)c1ccc(N2CCC(c3cc(-c4ccc(Cl)cc4Cl)n[nH]3)CC2)c([N+](=O)[O-])c1 | 10% | -1 | -1% | ? | 3% | 16µM*
COc1cccc(/C=N/Nc2ncnc3scc(-c4ccccc4)c23)c1OC | 9% | 1 | 13% | 10%[1.84 µM] | / | 13µM*
Cc1ccc(NC(=O)Cn2ncc(Cl)c(Cl)c2=O)cc1S(=O)(=O)N1CCCCC1 | -9% | -1 | ? | -1% | 5% | -25%
OC(COc1ccc(F)cc1Cl)CN1CCC(Cc2ccccc2)CC1 (stereo not given) | 3.5µM* | -5 | -1% | -11% | 3% | -2%
Cc1nc2ccn(Cc3ccco3)c(=O)c2cc1C(=O)Nc1ccc(F)cc1 | / | / | 13µM* | 5% | / | -14%
CCOc1ccc(CCNC(=O)c2cccc(Nc3nc4ccccc4nc3-n3nc(C)cc3C)c2)cc1OCC | / | / | 1% | -2% | / | 6%
CC1CCCC(NC(=O)CCNS(=O)(=O)c2ccc(Br)cc2)C1C (stereo not given) | 5% | -4 | 1% | ? | 10% | 15µM*
COc1ccc2c(c1)c(N=NC(N)=S)c(O)n2CC(=O)c1ccccc1 | 0.71µM* | -2 | 3% | -11% | -5% | -26%
